Data published in PubChem BioAssay.
Calls of active or inactive are those of the source. Rule as the data show it, unless noted: active = inhibition above about 31%; inactive = the rest.

Test: yeast transport mutant growth inhibition pilot in 384-well plates, post-Golgi transport modulator project (AID 636)
Conditions: absorbance 615 nm, about 18 h, hits give high values

inhibition, inactive:
CCn1c(=O)cc(SCC(=O)Nc2cccnc2)c2ccccc21 -1.32%
c1ccc2c(c1)CNc1ccccc1C2 -3.87%
O=C(Nc1cccc(C(F)(F)F)c1)c1ccco1 -5.33%
CCC(c1nnc(SCC(=O)NCC2CCCO2)n1Cc1ccccc1)N(C)C (stereo not given) -7.47%
COC(=O)c1cc(Br)c(=O)n(-c2ccc(OC)cc2)c1 -2.8%
COc1cccc(OCc2nc3ccccc3[nH]2)c1 -0.51%
O=c1c2c(-c3ccccc3)csc2nc2n1CCC2 2.84%
COc1cccc(C(=O)CN2CCC(NC(=O)NC3CCCCC3)CC2)c1 -5.79%
COc1ccc(OC)c(C(=O)COC(=O)c2cc(C)oc2C)c1 -7.33%
O=C(Nc1ccccc1C(=O)N1CCN(c2ccccc2)CC1)c1ccco1 -2.53%
Cc1ccc(C(c2nnnn2CCC(C)C)N2CCN(C)CC2)cc1 (stereo not given) -6.67%
COC(=O)C(C)Oc1ccc2c3c(c(=O)oc2c1)CCCCC3 (stereo not given) 1.05%
COc1ccccc1N1CCN(C(=O)c2ccc(S(=O)(=O)N3CCCCCC3)cc2)CC1 -5.73%
COc1ccc(CCNC(=O)CC2COc3ccccc3O2)cc1OC (stereo not given) -4.67%
Cc1cccc(-c2noc(CCC(=O)Nc3ccccc3)n2)c1 -7.3%
C=CCn1c(=O)/c(=C/c2ccc(O)cc2)s/c1=C(/C#N)c1nnc2n1CCCCC2 -5.27%
O=C(NCCCNC1CCCCC1)c1ccc(/C=N/O)nc1 -0.91%
O=C(CSc1nnnn1-c1ccccc1)c1cc2ccccc2oc1=O -6.62%
Cc1ccc(Nc2nc(N)nc(CN3CCCCCC3)n2)cc1 -1.69%
c1cncc(-c2nnc(-c3ccco3)o2)c1 -4.93%
COc1ccc(OC)c(C2=NOC(C(=O)NCCN3CCOCC3)C2)c1 (stereo not given) -1.18%
C/C(=N\O)C(C)/[N+]([O-])=C/c1nc(C)c(C)n1O (stereo not given) -0.27%
COc1ccc(CNC(=O)c2cc(-c3ccc(OC)c(OC)c3)on2)cc1 -5.95%
C=CCOc1ccc(/C(O)=C2\C(=O)C(=O)N(CCOC)C2c2cccnc2)cc1 (stereo not given) -6.89%
C=CCN1C(=O)/C(=C2\SC(N3CCOCC3)=NC2=O)c2cc(Br)ccc21 -1.32%
COc1ccccc1Nc1nc2ccccc2[nH]1 -9.07%
Cn1nnnc1SCSc1nnnn1C -5%
CN(CC(=O)Nc1ccc2c(c1)OCCO2)S(=O)(=O)c1ccc(Br)s1 -2.63%
CCn1c(=O)n(CC(=O)NCc2ccccc2OC)c(=O)c2ccccc21 0.92%
O=C1NC(c2ccco2)Nc2ccccc21 (stereo not given) 0.55%
COCCNC(=O)C(c1ccc(C)o1)N(Cc1ccc(F)cc1)C(=O)Cn1nnc2ccccc21 (stereo not given) 6.62%
C=CCn1cnc2c(NCc3ccccc3)ncnc21 1.71%
Cc1ccc2cc(CN(CC3CCCO3)S(=O)(=O)c3ccc4c(c3)OCCO4)c(=O)[nH]c2c1C (stereo not given) -5.07%
COc1ccccc1C1c2c(oc3ccc(Cl)cc3c2=O)C(=O)N1c1cc(C)on1 (stereo not given) -2.93%
CC(C)=CC/C=C1\CCC(C(=O)O)C(C(=O)O)C1 (stereo not given) -6.13%
COCCOC(=O)c1c(C)oc2ccc(NS(=O)(=O)c3ccc(F)cc3)cc12 -2.43%
Cc1ccc(C)c(N2CCN(C(=O)CCCn3c(=S)[nH]c4cc5c(cc4c3=O)OCO5)CC2)c1 -3.38%
CCC(C)N=C1SCC(C)(/C=N/O)S1 (stereo not given) -2.37%
CCSc1nc2ccccc2n1CC(N)=O -9.04%
C=CCn1c(SCC(=O)NC2CCCCC2)nnc1-c1sc(N)nc1C -2.8%

Test: growth suppression of yeast trafficking mutant, preliminary HTS, modulators of trafficking downstream of Golgi apparatus project, 1536-format plate, OD 615 nm (AID 637; in the data active = inhibition above about 30%)
Conditions: yeast transport mutant growth, absorbance 615 nm, 18 h; hits give high values

inhibition, inactive:
CCn1c(=O)cc(SCC(=O)Nc2cccnc2)c2ccccc21 1.43%
c1ccc2c(c1)CNc1ccccc1C2 -3.71%
O=C(Nc1cccc(C(F)(F)F)c1)c1ccco1 8.52%
CCC(c1nnc(SCC(=O)NCC2CCCO2)n1Cc1ccccc1)N(C)C (stereo not given) -1.61%
COC(=O)c1cc(Br)c(=O)n(-c2ccc(OC)cc2)c1 0.65%
COc1cccc(OCc2nc3ccccc3[nH]2)c1 -5%
O=c1c2c(-c3ccccc3)csc2nc2n1CCC2 29.2%
COc1cccc(C(=O)CN2CCC(NC(=O)NC3CCCCC3)CC2)c1 -2%
COc1ccc(OC)c(C(=O)COC(=O)c2cc(C)oc2C)c1 -4.92%
O=C(Nc1ccccc1C(=O)N1CCN(c2ccccc2)CC1)c1ccco1 4.43%
Cc1ccc(C(c2nnnn2CCC(C)C)N2CCN(C)CC2)cc1 (stereo not given) 1.97%
COC(=O)C(C)Oc1ccc2c3c(c(=O)oc2c1)CCCCC3 (stereo not given) 5.74%
COc1ccccc1N1CCN(C(=O)c2ccc(S(=O)(=O)N3CCCCCC3)cc2)CC1 -3.44%
COc1ccc(CCNC(=O)CC2COc3ccccc3O2)cc1OC (stereo not given) 8.36%
Cc1cccc(-c2noc(CCC(=O)Nc3ccccc3)n2)c1 -11.2%
C=CCn1c(=O)/c(=C/c2ccc(O)cc2)s/c1=C(/C#N)c1nnc2n1CCCCC2 -2.83%
O=C(NCCCNC1CCCCC1)c1ccc(/C=N/O)nc1 -5.71%
O=C(CSc1nnnn1-c1ccccc1)c1cc2ccccc2oc1=O -6.83%
Cc1ccc(Nc2nc(N)nc(CN3CCCCCC3)n2)cc1 2.83%
c1cncc(-c2nnc(-c3ccco3)o2)c1 -7.58%
COc1ccc(OC)c(C2=NOC(C(=O)NCCN3CCOCC3)C2)c1 (stereo not given) -3.27%
C/C(=N\O)C(C)/[N+]([O-])=C/c1nc(C)c(C)n1O (stereo not given) 0.48%
COc1ccc(CNC(=O)c2cc(-c3ccc(OC)c(OC)c3)on2)cc1 -3.83%
C=CCOc1ccc(/C(O)=C2\C(=O)C(=O)N(CCOC)C2c2cccnc2)cc1 (stereo not given) 1.17%
C=CCN1C(=O)/C(=C2\SC(N3CCOCC3)=NC2=O)c2cc(Br)ccc21 -2.55%
COc1ccccc1Nc1nc2ccccc2[nH]1 -7.94%
Cn1nnnc1SCSc1nnnn1C -0.95%
CN(CC(=O)Nc1ccc2c(c1)OCCO2)S(=O)(=O)c1ccc(Br)s1 -10.8%
CCn1c(=O)n(CC(=O)NCc2ccccc2OC)c(=O)c2ccccc21 -3.06%
O=C1NC(c2ccco2)Nc2ccccc21 (stereo not given) -6.98%
COCCNC(=O)C(c1ccc(C)o1)N(Cc1ccc(F)cc1)C(=O)Cn1nnc2ccccc21 (stereo not given) -1.31%
C=CCn1cnc2c(NCc3ccccc3)ncnc21 -7.9%
Cc1ccc2cc(CN(CC3CCCO3)S(=O)(=O)c3ccc4c(c3)OCCO4)c(=O)[nH]c2c1C (stereo not given) -6.03%
COc1ccccc1C1c2c(oc3ccc(Cl)cc3c2=O)C(=O)N1c1cc(C)on1 (stereo not given) 8.71%
CC(C)=CC/C=C1\CCC(C(=O)O)C(C(=O)O)C1 (stereo not given) -0.48%
COCCOC(=O)c1c(C)oc2ccc(NS(=O)(=O)c3ccc(F)cc3)cc12 2.7%
Cc1ccc(C)c(N2CCN(C(=O)CCCn3c(=S)[nH]c4cc5c(cc4c3=O)OCO5)CC2)c1 -0.33%
CCC(C)N=C1SCC(C)(/C=N/O)S1 (stereo not given) -0.98%
CCSc1nc2ccccc2n1CC(N)=O 1.9%
C=CCn1c(SCC(=O)NC2CCCCC2)nnc1-c1sc(N)nc1C -1.45%
